ELG1 repair inh – qHTS screen for small molecules that inhibit ELG1-dependent DNA repair in human embryonic kidney (HEK293T) cells expressing luciferase-tagged ELG1 | HEK293T ELG1-luciferase reporter, luminescence, 16 h; DNA damage induced by 5-fluorouridine | AID 504467, 2011 | 2.3% of 330,000 active | Potency, µM (top dose mostly 46.1 µM), for the others: at the highest dose activity change, negative = inhibition, most hits filed as inhibitors; further: potency means the concentration at half of the fitted maximal effect; nearly all actives have a fitted effect of over 55% in size
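Quantitative HTS, concentration-response format. 2,000 cells/well co-treated with 5-fluorouridine and compound, 16 hr in 5% CO2 at 37 °C; ONE-Glo luminescence read after 30 min.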
TDP1 cell CPT – qHTS for Inhibitors of human tyrosyl-DNA phosphodiesterase 1 (TDP1): qHTS in cells in presence of CPT; Potency, µM (doses to about 46.2 µM), inactives show top-dose activity change, negative = growth inhibition, most hits filed as inhibitors; 12% of 420,000 active; AID 686979, 2013; chicken DT40 Tdp1-/-;hTDP1 cells + 20 nM CPT, ATP luminescence, 48 h; further: potency means the concentration at half of the fitted maximal effect; nearly all actives have a fitted effect of over 55% in size
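Chicken DT40 Tdp1-/- cells complemented with human TDP1, 400 cells/well, exposed to compounds plus 20 nM camptothecin for at least 48 h at 37 C; viability read as ATP content by CellTiter-Glo luminescence.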
IL-1B inflam inh – qHTS for Inhibitors of Inflammasome Signaling: IL-1-beta AlphaLISA Primary Screen; THP-1 LPS/ATP IL-1B secretion, AlphaLISA, 16 h; stronger effect = lower value; activity change, % at 57.5 µM; 4.7% of 360,000 active; in the data active means activity change below about -50%; inconclusive means mostly about -30% to -49%
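Secreted IL-1B measured by AlphaLISA bead assay after 16 h compound exposure of THP-1 cells; compounds (final up to 57.5 uM) added 1 h before LPS (250 ng/mL) and ATP (1.25 mM) stimulation; lower signal means less secretion.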
VP16 counter – VP16 counterscreen qHTS for inhibitors of ROR gamma transcriptional activity. Drosophila S2 Gal4-VP16 UAS-luciferase, luminescence, 20 h. Potency, µM (titrated, usually from 53.6 µM), inactives show top-dose activity, negative = inhibition, most hits filed as inhibitors. 3.5% of 310,000 active. AID 2546, 2010;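 further: Gal4-VP16 expression switched on by copper sulfate through the metallothionein promoter; potency means the concentration at half of the fitted maximal effect; nearly all actives have a fitted effect of over 50% in size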
DT40 TDP1 no CPT – qHTS for Inhibitors of human tyrosyl-DNA phosphodiesterase 1 (TDP1): qHTS in cells in absence of CPT | DT40 Tdp1-/- hTDP1 cells, no CPT, ATP luminescence, 48 h | Potency, µM (doses to about 46.2 µM), for inactives: at the top dose activity change, negative = growth inhibition, hits mostly inhibitors | 15% of 420,000 active | AID 686978, 2013; further: potency means the concentration at half of the fitted maximal effect; nearly all actives have a fitted effect of over 55% in size
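No-CPT arm: Tdp1-/-;hTDP1 DT40 cells (400/well) plus compounds, incubated ≥48 hr at 37 °C. Readout CellTiter-Glo luminescence.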
RORgamma inh – qHTS for inhibitors of ROR gamma transcriptional activity; Drosophila S2 Gal4-RORgamma UAS-luciferase reporter, 20 h; Potency, µM (highest dose often 53.6 µM), for the others: top-dose activity change, negative = inhibition, usual class: inhibitors; 5.4% of 310,000 active; AID 2551, 2010; further: potency means the concentration at half of the fitted maximal effect; nearly all actives have a fitted effect of over 60% in size
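Compounds are pin-transferred onto Drosophila Schneider cells expressing a copper-inducible Gal4–ROR gamma transactivation domain fusion. After 1 hr, copper sulfate is added to 700 uM final; luciferase is read 20 hr later.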
ELG1 Luc conf – HTS assay for small molecules that inhibit ELG1-dependent DNA repair in human embryonic kidney (HEK293T) cells expressing luciferase-tagged ELG1: Hit Confirmation; 68% of 670 active; shares compounds with ELG1 repair inh; Potency, µM (top dose mostly 46.1 µM), inactives show at the top dose activity change, negative = inhibition, actives largely listed as inhibitors; HEK293T ELG1-luciferase levels, luminescence; cells co-treated with 5-fluorouridine; further: potency means the concentration at half of the fitted maximal effect; nearly all actives have a fitted effect of over 55% in size
Target sequence (Q96QE3 whole entry, looked up): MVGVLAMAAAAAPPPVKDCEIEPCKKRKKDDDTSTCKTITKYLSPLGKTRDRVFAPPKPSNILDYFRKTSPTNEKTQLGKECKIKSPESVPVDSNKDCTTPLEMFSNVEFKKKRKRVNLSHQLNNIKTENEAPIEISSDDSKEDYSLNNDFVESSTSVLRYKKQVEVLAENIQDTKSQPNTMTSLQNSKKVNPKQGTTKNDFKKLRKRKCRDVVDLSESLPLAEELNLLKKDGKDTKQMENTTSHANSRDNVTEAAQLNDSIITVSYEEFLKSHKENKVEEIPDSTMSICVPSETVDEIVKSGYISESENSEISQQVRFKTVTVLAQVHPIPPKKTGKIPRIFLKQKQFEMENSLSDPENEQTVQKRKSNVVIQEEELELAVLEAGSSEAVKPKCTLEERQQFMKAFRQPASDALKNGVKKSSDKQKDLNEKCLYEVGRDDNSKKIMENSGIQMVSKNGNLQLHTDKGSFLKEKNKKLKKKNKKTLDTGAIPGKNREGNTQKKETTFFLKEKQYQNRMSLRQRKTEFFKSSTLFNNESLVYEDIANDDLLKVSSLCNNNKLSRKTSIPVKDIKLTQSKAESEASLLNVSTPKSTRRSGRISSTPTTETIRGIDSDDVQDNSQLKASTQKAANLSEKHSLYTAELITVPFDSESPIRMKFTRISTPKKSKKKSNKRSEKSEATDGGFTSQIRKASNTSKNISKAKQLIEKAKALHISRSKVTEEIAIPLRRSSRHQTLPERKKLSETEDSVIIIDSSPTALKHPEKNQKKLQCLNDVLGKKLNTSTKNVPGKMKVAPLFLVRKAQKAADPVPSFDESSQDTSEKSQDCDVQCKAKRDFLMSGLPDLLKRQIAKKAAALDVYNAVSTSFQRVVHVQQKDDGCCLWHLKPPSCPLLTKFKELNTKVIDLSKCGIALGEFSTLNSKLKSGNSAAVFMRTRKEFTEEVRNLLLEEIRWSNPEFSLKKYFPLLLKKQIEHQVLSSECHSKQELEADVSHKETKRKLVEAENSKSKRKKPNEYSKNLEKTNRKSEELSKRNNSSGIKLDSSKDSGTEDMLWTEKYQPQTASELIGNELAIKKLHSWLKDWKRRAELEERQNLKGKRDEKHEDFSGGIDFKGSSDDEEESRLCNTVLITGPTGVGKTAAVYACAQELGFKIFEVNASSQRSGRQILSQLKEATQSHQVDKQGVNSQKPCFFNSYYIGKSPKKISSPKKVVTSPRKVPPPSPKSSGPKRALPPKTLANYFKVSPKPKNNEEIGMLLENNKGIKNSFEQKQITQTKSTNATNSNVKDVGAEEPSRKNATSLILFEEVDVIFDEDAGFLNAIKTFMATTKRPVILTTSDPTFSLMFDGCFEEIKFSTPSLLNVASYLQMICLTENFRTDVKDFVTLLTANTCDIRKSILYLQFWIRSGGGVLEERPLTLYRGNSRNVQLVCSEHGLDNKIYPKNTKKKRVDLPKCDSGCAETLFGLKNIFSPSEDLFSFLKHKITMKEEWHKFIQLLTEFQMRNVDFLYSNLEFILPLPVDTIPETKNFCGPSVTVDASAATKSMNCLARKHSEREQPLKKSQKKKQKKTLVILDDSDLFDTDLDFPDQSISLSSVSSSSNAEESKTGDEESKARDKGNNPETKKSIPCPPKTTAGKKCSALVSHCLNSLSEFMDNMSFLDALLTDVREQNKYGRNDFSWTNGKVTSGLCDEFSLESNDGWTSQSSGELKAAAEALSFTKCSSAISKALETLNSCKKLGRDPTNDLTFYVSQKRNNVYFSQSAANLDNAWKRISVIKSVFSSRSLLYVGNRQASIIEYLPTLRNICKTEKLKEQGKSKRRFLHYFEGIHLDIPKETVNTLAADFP
ELG1 MMS Luc – inhibits ELG1-dependent repair under MMS stimulation in HEK293T cells; HEK293T luciferase-tagged ELG1 level, MMS stimulated; Potency, µM (doses to about 46.1 µM), without a hit: at the top dose activity change, negative = inhibition, actives largely listed as inhibitors; 53% of 670 active; shares compounds with ELG1 repair inh; further: potency means the concentration at half of the fitted maximal effect; nearly all actives have a fitted effect of over 60% in size
ELG1 5-FU – qHTS screen for small molecules that inhibit ELG1-dependent DNA repair: Hit Confirmation with 5FU Viability; cell viability with 5-FU, ELG1-dependent repair; Potency, µM (titrated, usually from 46.1 µM), for inactives: top-dose activity change, negative = viability loss, most hits filed as cytotoxic; shares compounds with ELG1 repair inh; 670 tested, under 10 active;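 further: ELG1-luc HEK293T cells cotreated with 5-fluorouridine at 10 µM final; potency means the concentration at half of the fitted maximal effect; viability measured 16 h after compound addition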
ELG1 MMS viab – qHTS screen for small molecules that inhibit ELG1-dependent DNA repair: Hit Confirmation with MMS Viability | shares compounds with ELG1 repair inh | Cell viability with MMS, ELG1-dependent DNA repair | Potency, µM (highest dose often 46.1 µM), for the others: at the highest dose activity change, negative = viability loss, most hits filed as cytotoxic | 33% of 670 active | AID 624251, 2012;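 further: ELG1-luc HEK293T cells co-treated with 10 µM MMS; potency means the concentration at half of the fitted maximal effect; viability read 16 h after compound addition; nearly all actives have a fitted effect of over 60% in size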
Cell viab unstim – qHTS screen for small molecules that inhibit ELG1-dependent DNA repair: Hit Confirmation with Unstimulated Viability Assay; shares compounds with ELG1 repair inh; 8% of 900 active; Potency, µM (series often up to 45.9 µM), without a hit: at the top dose activity change, negative = loss of viability, usual class: cytotoxic; cell viability counter-screen, unstimulated, luminescence; AID 624252, 2012;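 further: potency means the concentration at half of the fitted maximal effect; compound exposure lasted 16 hours before reading; nearly all actives have a fitted effect of over 55% in size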
Active calls of the source: *; u = inconclusive; x = not tested or not shown; ! = repeats disagree; [ ] = another dose, or the depositor's remark. Sampled rows, rich in hits. Any-hit rate of the full collection: about 21%. Unless noted, the call rests on the fitted dose curve; in most records, active means well fitted curve in the direction sought with a large enough effect; inconclusive means small, poorly fitted or top-dose-only effect, or another doubt; inactive means no such curve, though single readings can be large; an effect the other way counts as inactive or inconclusive. On the % scale 0 is the no-effect control and ±100 the full control effect.

SMILES | ELG1 repair inh | TDP1 cell CPT | IL-1B inflam inh | VP16 counter | DT40 TDP1 no CPT | RORgamma inh | others
O=C1N[C@@H](Cc2ccccc2)C(=O)N2[C@H]1C[C@H]1c3ccccc3N(OOSc3ccccc3)[C@H]12 | x | 21µM* | 54 | x | 16µM* | x
Cc1ccccc1C(=O)Nc1sc2c(c1C(=O)O)CCC(C(C)(C)C)C2 (stereo unspecified) | x | 10µM* | x | x | 4.6µM* | x
C[C@@H](N)Cn1ccc2cc(F)c(Cl)cc21 | x | -23% | x | -5% | u | 10%
COc1ccc(C2SCC(=O)Nc3c2c(C)nn3-c2ccccc2)cc1 (stereo unspecified) | -13% | -24% | 6 | -5% | u | 40%
O=C(c1ccc(C(F)(F)F)cc1)C1CCCN(Cc2ccc(CO)o2)C1 (stereo unspecified) | 5% | u | -4 | -2% | u | 1%
O=C(CCl)Nc1nccs1 | 0% | 2.6µM* | -62* | 13µM* | 5.8µM* | u
C=C(CO)CC1CC(O)[C@]2(C)OC3CC4OC5C[C@]6(C)O[C@]7(C)CCC8OC9C[C@]%10(C)OC%11C(C)=CC(=O)OC%11CC%10OC9C[C@@H](C)C8OC7CC6O[C@]5(C)C/C=C\C4OC3CC2O1 (stereo partly specified) | -20% | 23µM* | -26 | -5% | 16µM* | -16%
COc1ccc(Cn2c(N)c(C(=O)NCc3ccco3)c3nc4ccccc4nc32)cc1 | u | u | u | -9% | u | u
CC(C)CCCC(C)C1CCC2C3CC(=O)[C@H]4CC(O)CC[C@]4(C)C3CC[C@@]12C (stereo partly specified) | x | u | x | -8% | u | -4%
CCCCCSc1cc(OC)c(CCNC)cc1OC | 0% | 16µM* | 0 | -7% | 16µM* | -35%
COc1ccc(C(=O)C2CCCN(Cc3ccccn3)C2)c(OC)c1 (stereo unspecified) | 13% | 21µM* | 10 | -12% | 15µM* | 10µM*
COC[C@]12CN(C=O)C3C4C(OC)C1[C@@]3(C1CC3(O)C(OC)C(O)C4(OC(C)=O)C1C3OC(=O)c1ccccc1)[C@@H](OC)CC2O (stereo partly specified) | x | 19% | x | 11% | 28% | 1%
CC[C@@H](C(=O)O)[C@@H]1O[C@@H]([C@@H](C)[C@H](O)[C@H](C)C(=O)[C@H](CC)[C@H]2O[C@]3(C=C[C@@H](O)[C@]4(CC[C@@](C)([C@H]5CC[C@](O)(CC)[C@H](C)O5)O4)O3)[C@H](C)C[C@@H]2C)[C@@H](C)C[C@@H]1C | x | 0.47µM* | x | x | 0.27µM* | x
O=C1NC(=O)c2c1c1c3ccccc3[nH]c1c1[nH]c3ccccc3c21 | x | x | x | -5% | x | -16%
Cc1ccc(O)c([C@H](CCN(C(C)C)C(C)C)c2ccccc2)c1 | 9% | 21µM*! | -24 | 0% | u | u
C[C@]12CC[C@@H]3[C@@H](CCC4=CC(=O)CC[C@@H]43)[C@@H]1CC[C@@H]2OC(=O)CCc1ccccc1 | x | x | x | -14% | x | 46%
CCOc1ccc(CN(CCc2ccc3c(c2)OCO3)Cc2cc(OC)ccc2O)cc1 | x | u | x | x | 18µM* | x
Cc1ccc(-n2c(O)c(/C=C/C=Nc3ccccc3)c(=O)[nH]c2=O)cc1 | 1% | 17% | 8 | -5% | 4% | 12%
CCCCn1c(O)c(/C=C2/C=CC=N2)c(=O)[nH]c1=O | -19% | 18µM* | -10 | -14% | 4.1µM* | u
NC(N)=Nc1ccc2[nH]c3c(c2c1)C[C@@]1(O)[C@H]2Cc4ccc(O)c5c4[C@@]1(CCN2CC1CC1)[C@H]3O5 | -5% | 2.3µM* | u | x | 4.6µM* | x
COc1ccccc1OP(=O)(Nc1cccnc1)Oc1ccccc1OC | 2.3µM* | u | 3 | -5% | 12µM* | u | ELG1 Luc conf=11µM*;ELG1 MMS Luc=7.9µM*;ELG1 5-FU=8%;ELG1 MMS viab=-16%;Cell viab unstim=u
CC(=NCc1ccco1)c1c(O)n(-c2ccccc2C)c(=O)[nH]c1=O | -14% | 2% | -7 | -9% | 5% | 3%
CC(C)(C)NC[C@H](O)COc1cccc2[nH]c(C#N)cc12 | x | -7% | x | x | -15% | x
COc1ccc2c(c1)[nH]c1c(C)nccc12 | 2µM* | 13µM* | -72* | u | 20µM* | 8.9µM*! | ELG1 Luc conf=2.8µM*;ELG1 MMS Luc=11µM*;ELG1 5-FU=9%;ELG1 MMS viab=u;Cell viab unstim=-14%
CCCC(C)C1(CC)C(=O)NC(=Nc2ccccc2)NC1=O (stereo unspecified) | u | 2% | 11 | -19% | -22% | u
COC(COC(N)=O)C1=C(N2CC2)C(=O)C(C)=C(N2CC2)C1=O (stereo unspecified) | x | 0.16µM* | -113* | x | 0.16µM* | x
COc1ccccc1-c1nn2c(=O)cc(CN3CCN(C(=O)Nc4ccc(C)cc4Cl)CC3)nc2s1 | x | 15µM* | x | x | 6.5µM* | x
Clc1nc(Cl)nc(Nc2ccccc2Cl)n1 | x | x | x | -3% | x | -14%
